Experimental data: PubChem BioAssay
A number with no mark means an inactive call. For some of these results: Measured potencies and affinities stand elsewhere. Activity calls are given as the source filed them. Unless noted, no rule for the calls is given here.

How the values were obtained:
[1] = antimalarial activity against Dd2 strain (AID 2302;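 active = growth inhibition above 50% at the single 2 µM test dose, taken to imply half-maximal potency below 2 µM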;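 also: 0% = DMSO untreated growth and 100% = chloroquine plus artemisinin killed control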); settings: P. falciparum Dd2 in RBCs, LDH growth readout, 72 h; at 2 µM; active compounds read high
[2] = HepG2 cytotoxicity, primary screen, cytotoxicity control for P. falciparum antimalarial project, cell-based, ATP luminescence (AID 2303;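 active = inhibition above 50%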;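 also: 0% = DMSO wells and 100% = digitonin-killed cells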); settings: HepG2 viability, 24-48 h, at 10 µM, active compounds read high
[3] = biological target: L-lactate dehydrogenase (Plasmodium falciparum (isolate CDC / Honduras)) (UniProt Q27743); test: PfLDH activity inhibition – cell lysate, 3D7 strain, counter-screen for P. falciparum growth inhibition project (AID 2304);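 also: 0% = vehicle and 100% = reference inhibitor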; settings: P. falciparum 3D7 crude extract, LDH APAD/NBT absorbance; at 2 µM; active compounds read high
Sequence of L-lactate dehydrogenase (Plasmodium falciparum (isolate CDC / Honduras)) (Q27743 whole entry, looked up): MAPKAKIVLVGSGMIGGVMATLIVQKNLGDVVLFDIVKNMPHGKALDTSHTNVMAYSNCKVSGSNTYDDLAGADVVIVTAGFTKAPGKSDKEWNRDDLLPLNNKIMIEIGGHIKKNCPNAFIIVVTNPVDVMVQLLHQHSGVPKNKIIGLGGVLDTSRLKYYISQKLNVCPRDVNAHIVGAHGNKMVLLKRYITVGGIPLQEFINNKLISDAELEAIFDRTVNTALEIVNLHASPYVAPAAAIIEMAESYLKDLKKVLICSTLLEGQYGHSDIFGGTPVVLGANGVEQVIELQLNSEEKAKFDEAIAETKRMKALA

[4] = inhibition of 3D7 malaria parasite growth – strain 3D7 (AID 2306);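 also: 0% = DMSO wells and 100% = chloroquine plus artemisinin control wells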; settings: P. falciparum 3D7 erythrocytic growth, LDH absorbance, 72 h; at 2 µM; active compounds read high
[5] = biological target: Calcium-dependent protein kinase 1 (Plasmodium falciparum (isolate 3D7)) (UniProt P62344); test: PfCDPK1 kinase inhibitors, biochemical, TCAMS library (AID 1159585; cut-off not given, nearly all actives have IC50 up to about 0.98 µM;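 also: inhibitors leave more ATP so luminescence rises with inhibition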); settings: recombinant PfCDPK1, Kinase-Glo ATP depletion luminescence
Sequence of Calcium-dependent protein kinase 1 (Plasmodium falciparum (isolate 3D7)) (P62344 whole entry, looked up): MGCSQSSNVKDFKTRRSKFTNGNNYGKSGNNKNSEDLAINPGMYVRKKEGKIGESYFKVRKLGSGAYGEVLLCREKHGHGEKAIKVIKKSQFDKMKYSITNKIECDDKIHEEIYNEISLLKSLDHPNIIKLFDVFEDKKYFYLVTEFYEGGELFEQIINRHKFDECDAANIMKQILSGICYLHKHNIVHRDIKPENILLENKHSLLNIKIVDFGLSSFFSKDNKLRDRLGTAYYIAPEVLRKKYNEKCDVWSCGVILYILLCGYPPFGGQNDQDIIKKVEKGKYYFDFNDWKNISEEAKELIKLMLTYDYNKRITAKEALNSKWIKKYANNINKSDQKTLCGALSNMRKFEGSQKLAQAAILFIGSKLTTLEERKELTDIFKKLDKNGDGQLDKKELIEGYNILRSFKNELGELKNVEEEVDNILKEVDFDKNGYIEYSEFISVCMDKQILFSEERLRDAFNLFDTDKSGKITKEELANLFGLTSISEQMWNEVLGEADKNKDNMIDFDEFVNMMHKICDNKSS

[6] = biological target: Plasmodium falciparum protein kinase 6 (PK6, PF3D7_1337100) (UniProt Q8IDW1); test: PfPK6 kinase inhibitors, biochemical, TCAMS library (AID 1159586); settings: recombinant PfPK6, Kinase-Glo ATP depletion luminescence
Sequence of Plasmodium falciparum protein kinase 6 (PK6, PF3D7_1337100) (Q8IDW1 1-305): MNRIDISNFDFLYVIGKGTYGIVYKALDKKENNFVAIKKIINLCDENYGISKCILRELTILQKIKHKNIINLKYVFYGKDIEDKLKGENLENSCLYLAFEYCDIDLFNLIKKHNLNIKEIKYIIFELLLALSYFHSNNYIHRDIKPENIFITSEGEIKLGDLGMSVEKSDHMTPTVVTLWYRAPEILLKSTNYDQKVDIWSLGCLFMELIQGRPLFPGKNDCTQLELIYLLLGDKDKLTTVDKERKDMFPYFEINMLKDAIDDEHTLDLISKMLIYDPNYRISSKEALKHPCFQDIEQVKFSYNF

[7] = biological target: Protein kinase 7 (PK7), Plasmodium falciparum 3D7 (PF3D7_0213400) (UniProt Q7YTF7); test: inhibition of Plasmodium PK7 catalytic activity – biochemical, TCAMS antimalarial set, Kinase-Glo luminescence (AID 1159587); settings: recombinant PfPK7, Kinase-Glo ATP depletion luminescence
Sequence of Protein kinase 7 (PK7), Plasmodium falciparum 3D7 (PF3D7_0213400) (Q7YTF7 1-343): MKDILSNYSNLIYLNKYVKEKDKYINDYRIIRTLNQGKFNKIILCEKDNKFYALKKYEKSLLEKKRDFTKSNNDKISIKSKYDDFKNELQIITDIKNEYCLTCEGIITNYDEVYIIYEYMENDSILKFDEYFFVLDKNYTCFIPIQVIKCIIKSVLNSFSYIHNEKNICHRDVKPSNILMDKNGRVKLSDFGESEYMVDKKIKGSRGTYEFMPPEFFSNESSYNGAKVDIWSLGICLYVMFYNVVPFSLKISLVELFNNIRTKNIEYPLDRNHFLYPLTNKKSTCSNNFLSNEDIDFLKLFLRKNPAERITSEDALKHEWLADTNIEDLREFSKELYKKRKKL

[8] = biological target: Calcium-dependent protein kinase 4 (Plasmodium falciparum (isolate 3D7)) (UniProt Q8IBS5); test: PfCDPK4 kinase inhibitors, biochemical, TCAMS library (AID 1159588; cut-off not given, nearly all actives have IC50 up to about 0.91 µM); settings: recombinant PfCDPK4, Kinase-Glo ATP depletion luminescence
Sequence of Calcium-dependent protein kinase 4 (Plasmodium falciparum (isolate 3D7)) (Q8IBS5 whole entry, looked up): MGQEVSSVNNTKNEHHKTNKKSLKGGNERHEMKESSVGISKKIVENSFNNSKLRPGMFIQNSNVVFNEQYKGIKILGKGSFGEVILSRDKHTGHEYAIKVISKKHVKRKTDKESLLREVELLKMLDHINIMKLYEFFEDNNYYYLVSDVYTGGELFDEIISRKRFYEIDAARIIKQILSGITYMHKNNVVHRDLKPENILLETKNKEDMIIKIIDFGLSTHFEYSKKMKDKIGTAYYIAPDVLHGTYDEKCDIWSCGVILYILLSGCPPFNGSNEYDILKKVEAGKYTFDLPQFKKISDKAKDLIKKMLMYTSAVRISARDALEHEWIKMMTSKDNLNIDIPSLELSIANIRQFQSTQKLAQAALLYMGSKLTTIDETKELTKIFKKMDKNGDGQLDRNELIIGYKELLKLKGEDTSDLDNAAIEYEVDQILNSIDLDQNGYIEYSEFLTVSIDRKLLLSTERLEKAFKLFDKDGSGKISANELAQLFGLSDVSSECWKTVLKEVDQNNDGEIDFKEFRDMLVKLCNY

| Compound | growth inhibition [1] | inhibition [2] | inhibition [3] [%] | growth inhibition [4] | outcome [5] | outcome [6] | outcome [7] | outcome [8] |
| --- | --- | --- | --- | --- | --- | --- | --- | --- |
| CCOC(=O)N1CCN(CCCCNc2c3ccc(Cl)cc3nc3ccc(OC)cc23)CC1 | 98% (active) | 25% | -5 | 104% (active) | inactive | inactive | inactive | inactive |
| N#Cc1c(-c2ccccc2)cn2c1[nH]c(=O)c1ccccc12 | 95% (active) | -1% | 1 | 92% (active) | inactive | inactive | inactive | inactive |
| CCN1CCC(N(Cc2ccc(-c3ccc(C(F)(F)F)cc3)cc2)C(=O)Cn2c(CCc3cccc(F)c3F)cc(=O)c3ccccc32)CC1 | 94% (active) | 100% (active) | 3 | 94% (active) | inactive | inactive | inactive | inactive |
| O=C(Nc1ccnc2ccccc12)NC1CCN(CCc2ccccc2)CC1 | 43% | 7% | -3 | 100% (active) | inactive | inactive | inactive | inactive |
| COc1ccc(-c2ccc(NC(=O)c3cccc(Cl)c3)cc2)cc1CN1CCCC1 | 84% (active) | 35% | 4 | 100% (active) | inactive | inactive | inactive | inactive |
| CCC/C=C/c1c(CNCCCNc2cc(=O)c3ccccc3[nH]2)sc(CC)c1Br | 71% (active) | 8% | -1 | 88% (active) | inactive | inactive | inactive | inactive |
| CC(=O)Nc1cccc(C(=O)Nc2cccc(-c3ccc(-c4nc5c(C)cccc5[nH]4)s3)c2)c1 | 26% | 75% (active) | 4 | 99% (active) | inactive | inactive | inactive | inactive |
| Cc1[nH]c(C)c(-c2cccc(-c3ccc(OC(F)(F)F)cc3)c2)c(=O)c1Br | 96% (active) | 45% | 0 | 97% (active) | inactive | inactive | inactive | inactive |
| Fc1cccc2sc(Nc3nc(-c4ccccn4)cs3)nc12 | 97% (active) | 30% | 6 | 95% (active) | inactive | inactive | inactive | inactive |
| COc1cccc(CN2Cc3ccccc3OC3(CCN(Cc4c[nH]c5cnccc45)CC3)C2)c1 | 83% (active) | 39% | -3 | 83% (active) | inactive | inactive | inactive | inactive |
| CN(C)CCCc1cc(NC(=O)Nc2cccc(Cl)c2Cl)ccc1I | 45% | 12% | 1 | 102% (active) | inactive | inactive | inactive | inactive |
| CC(C)(C)c1ccc(CNC(=O)/C=C/c2ccc(CNC3CCNCC3)cc2)cc1 | 21% | 6% | 1 | 96% (active) | inactive | inactive | inactive | inactive |
| COc1cc(OC)c(OC)cc1C=NNc1cc(C)nc2ccccc12 | 95% (active) | 5% | 0 | 100% (active) | inactive | inactive | inactive | inactive |
| CN1CCCC(CN2CCN(Cc3cccc(-c4ccc(-c5nc6ccc(F)cc6[nH]5)cc4)c3)CC2)C1 (centres undefined) | 100% (active) | 78% (active) | -1 | 101% (active) | inactive | inactive | inactive | inactive |
| COc1ccc(Nc2nccc(NCCNC(=O)Nc3ccccc3F)n2)cc1 | 4% | 4% | 1 | 85% (active) | inactive | inactive | inactive | inactive |
| Cc1c(CN2CCC(N3CCC(C(=O)NC4CC4)CC3)CC2)[nH]c2c(Cl)cccc12 | 3% | 22% | 1 | 92% (active) | inactive | inactive | inactive | inactive |
| NCCCN(Cc1ccc(Cl)c(Cl)c1)C(=O)Nc1ccc(Cl)c(Cl)c1 | 41% | 100% (active) | -2 | 93% (active) | inactive | inactive | inactive | inactive |
| Cc1ccc(C)c(C2CCN(CCCCNC(=O)c3ccc(NC(=O)c4ccc(Cl)cc4)cc3)CC2)c1 | 13% | 15% | 7 | 94% (active) | inactive | inactive | inactive | inactive |
| CN(C)CCOc1ccc2c(=O)cc(CCc3cccc(F)c3F)n(CC(=O)N(C)Cc3ccc(-c4ccc(C(F)(F)F)cc4)cc3)c2c1 | 60% (active) | 33% | 2 | 90% (active) | inactive | inactive | inactive | inactive |

| Compound | growth inhibition [1] | inhibition [2] | inhibition [3] [%] | growth inhibition [4] | outcome [5] | outcome [6] | outcome [7] | outcome [8] |
| --- | --- | --- | --- | --- | --- | --- | --- | --- |
| Cc1cccn2c(=O)c3cc(C(=O)NCCc4ccccc4)c(=N)n(CCCOC(C)C)c3nc12 | 40% | 19% | -3 | 101% (active) | inactive | inactive | inactive | inactive |
| CC(C)c1cccc(C(NC(=O)[C@H]2Cc3ccccc3CN2C(=O)c2cccc(N3CCOCC3)c2)C2CCCC2)c1 (some centres undefined) | 96% (active) | 3% | 1 | 94% (active) | inactive | inactive | inactive | inactive |
| CCCOc1ccc(CCNCCCCNCCc2ccc(OCCC)c3ccccc23)c2ccccc12 | 52% (active) | 100% (active) | 7 | 93% (active) | inactive | inactive | inactive | inactive |
| Cc1nc2ccc3ccc(CNc4ccc(C(=O)N[C@@H](CCC(=O)O)C(=O)N[C@@H](Cc5cccs5)C(=O)O)c(F)c4)cc3c2c(=O)[nH]1 | 96% (active) | 43% | 4 | 97% (active) | inactive | inactive | inactive | inactive |
| CCN(CCNC(=O)Nc1cc(C(F)(F)F)cc(C(F)(F)F)c1)c1cccc(C)c1 | 100% (active) | -3% | 4 | 98% (active) | inactive | inactive | inactive | inactive |
| Cc1ccccc1Cn1c(CN2CCC(C(=O)NC3CC3)CC2)cc2ccccc21 | 96% (active) | 7% | -2 | 97% (active) | inactive | inactive | inactive | inactive |
| Cc1c(Cc2ccccc2Cl)cnc2nc(N)nc(N)c12 | 96% (active) | 67% (active) | -2 | 91% (active) | inactive | inactive | inactive | inactive |
| CCOC(=O)C1=C(C)N=c2sc(=Cc3ccccc3O)c(=O)n2C1c1ccc(OC)c2ccccc12 (centres undefined) | 38% | -6% | 1 | 97% (active) | inactive | inactive | inactive | inactive |
| O=C(Nc1ccc(OC2CCN(Cc3ccc(F)cc3)C2)c(Cl)c1)c1ccco1 (centres undefined) | 97% (active) | 9% | -2 | 96% (active) | inactive | inactive | inactive | inactive |
| CCOC(=O)C1CCN(CCOc2cc(NC(=O)/C=C/c3ccccc3Cl)ccc2Br)CC1 | 29% | 6% | -2 | 87% (active) | inactive | inactive | inactive | inactive |
| CCOc1ccc2c(NN=Cc3ccc(OC)c(OC)c3)cc(C)nc2c1 | 58% (active) | 22% | 2 | 100% (active) | inactive | inactive | inactive | inactive |
| CC(C)N1CCN(C(=O)c2ccc(CNCCCN3CCN(c4ccccc4C(F)(F)F)CC3)s2)CC1 | 42% | 32% | -7 | 98% (active) | inactive | inactive | inactive | inactive |
| CN1C(=C2SC(=Nc3ccc4ncccc4c3)N(Cc3ccccc3)C2=O)Sc2ccc(Cl)cc21 | 75% (active) | 4% | -2 | 99% (active) | inactive | inactive | inactive | inactive |
| COc1cccc(-c2cc(C(=O)Nc3ccc4nc(-c5ccccc5)[nH]c4c3)[nH]n2)c1 | 65% (active) | 68% (active) | 2 | 100% (active) | inactive | inactive | inactive | inactive |
| COc1ccc(Nc2nc(NCc3ccc(-n4ccnc4)cc3)cc(-c3ccc(OC)cc3)n2)cc1 | 25% | 8% | -2 | 96% (active) | inactive | inactive | inactive | inactive |
| CCCCc1ccc(-c2c(N)nc(N)nc2CC)cc1 | 0% | 63% (active) | -1 | 95% (active) | inactive | inactive | inactive | inactive |
| COc1ccc(CCN(C)CCOc2ccc(NC(=O)COc3ccc4sc5ccccc5c(=O)c4c3)cc2)cc1OC | 91% (active) | 99% (active) | -1 | 100% (active) | inactive | inactive | inactive | inactive |
| COc1ccc(OC)c2c1C[C@@H]1NC[C@H]2c2c(OC)ccc(OC)c21 | 3% | 2% | 1 | 99% (active) | inactive | inactive | inactive | inactive |
| c1ccc(CCNCc2cccc(-c3ccccc3CNCc3ccc4c(c3)OCO4)c2)nc1 | 80% (active) | 41% | -2 | 90% (active) | inactive | inactive | inactive | inactive |
